The nature of experiment [1]: qHTS of pediatric cancer cell lines to identify multiple opportunities for drug repurposing: Primary screen for OHS-50 cells (AID 1347103). Further: nearly all actives have a fitted effect of over 40% in size. Further: potency means the concentration at half of the fitted maximal effect. In short, it runs like this:
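Cells (500-1,000/well) rested 5 h, then received compounds for 48 h; metabolically active cells were measured by CellTiter-Glo luminescence. Final concentrations spanned up to 46 µM (MIPE, 11-point) or 0.59 nM-46 µM (NPC, 8-point) in primary screens, 11-point in follow-ups.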

The nature of experiment [2]: qHTS of pediatric cancer cell lines to identify multiple opportunities for drug repurposing: Primary screen for MG 63 (6-TG R) cells (AID 1347105). Further: nearly all actives have a fitted effect of over 50% in size. Further: potency means the concentration at half of the fitted maximal effect. In short, it runs like this:
(§1)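 ATP-based luminescence (CellTiter-Glo) quantifies viability after a 48-hour exposure. Compounds are dosed across 8 or 11 final concentrations; DMSO and 2.3 µM bortezomib serve as controls.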

The nature of experiment [3]: qHTS of pediatric cancer cell lines to identify multiple opportunities for drug repurposing: Primary screen for control Hh wild type fibroblast cells (AID 1347106).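 Further: series mostly up to about 46 µM; a drop in luminescence marks cytotoxicity and a rise apparent proliferation; nearly all actives have a fitted effect of over 55% in size.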 In short, it runs like this:
(§2)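 Viability after 48 h compound treatment at 37C, 500-1,000 cells/well, read as ATP luminescence with CellTiter-Glo. Primary screens used 11-point (MIPE, 0.78 nM-46 µM) or 8-point (NPC, 0.59 nM-46 µM) final concentrations; follow-up screens used 11-point dilutions.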

Experiment [4] is described as follows: qHTS of pediatric cancer cell lines to identify multiple opportunities for drug repurposing: Primary screen for Rh30 cells (AID 1347107). Further: nearly all actives have a fitted effect of over 75% in size. Further: potency means the concentration at half of the fitted maximal effect. In short, it runs like this:
as §2

Experiment [5] is described as follows: qHTS of pediatric cancer cell lines to identify multiple opportunities for drug repurposing: Primary screen for Rh41 cells (AID 1347108). Further: nearly all actives have a fitted effect of over 70% in size. Further: potency means the concentration at half of the fitted maximal effect. In short, it runs like this:
as §1

Experiment [6] can be described thus: qHTS of pediatric cancer cell lines to identify multiple opportunities for drug repurposing: Confirmatory screen for NB1643 cells (AID 1347109). Further: nearly all actives have a fitted effect of over 45% in size. In short, it runs like this: as §2
The nature of experiment [7]: qHTS of pediatric cancer cell lines to identify multiple opportunities for drug repurposing: Confirmatory screen for A673 cells (AID 1347110). Further: nearly all actives have a fitted effect of over 65% in size. In short, it runs like this: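 qHTS titration format: primary MIPE 0.78 nM-46 µM (11 pts), NPC 0.59 nM-46 µM; confirmation 11 pts. 48 h, CTG luminescence.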
Experiment [8] can be described thus: qHTS of pediatric cancer cell lines to identify multiple opportunities for drug repurposing: Confirmatory screen for SK-N-MC cells (AID 1347111).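 Further: cells exposed to compound for 48 h before the readout; nearly all actives have a fitted effect of over 70% in size.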 Further: potency means the concentration at half of the fitted maximal effect. In short, it runs like this:
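SK-N-MC cells at 500-1,000 cells/well in growth media were pre-incubated 5 h, then exposed to compounds at 11-point dilutions for 48 h at 37 degrees C, 5% CO2. Viability was read as CellTiter-Glo luminescence.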

A short description of experiment [9]: qHTS of pediatric cancer cell lines to identify multiple opportunities for drug repurposing: Confirmatory screen for DAOY cells (AID 1347114). Further: nearly all actives have a fitted effect of over 65% in size. In short, it runs like this:
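Viability measured as metabolically active cells via CellTiter-Glo luminescence following 48 hours of compound exposure, 11-point dilutions in confirmatory testing. 500-1,000 cells/well plated 5 hours before dosing; controls were DMSO and 2.3 µM bortezomib.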

A short description of experiment [10]: qHTS of pediatric cancer cell lines to identify multiple opportunities for drug repurposing: Confirmatory screen for NB-EBc1 cells (AID 1347115). Further: nearly all actives have a fitted effect of over 45% in size. In short, it runs like this: as §2
A short description of experiment [11]: qHTS of pediatric cancer cell lines to identify multiple opportunities for drug repurposing: Confirmatory screen for MG 63 (6-TG R) cells (AID 1347119). Further: nearly all actives have a fitted effect of over 55% in size. Further: potency means the concentration at half of the fitted maximal effect. In short, it runs like this:
as §2

Experiment [12] is described as follows: qHTS of pediatric cancer cell lines to identify multiple opportunities for drug repurposing: Confirmatory screen for control Hh wild type fibroblast cells (AID 1347121). Further: nearly all actives have a fitted effect of over 70% in size. In short, it runs like this: as §2
A short description of experiment [13]: qHTS of pediatric cancer cell lines to identify multiple opportunities for drug repurposing: Confirmatory screen for U-2 OS cells (AID 1347122). Further: nearly all actives have a fitted effect of over 65% in size. In short, it runs like this: as §2
The nature of experiment [14]: qHTS of pediatric cancer cell lines to identify multiple opportunities for drug repurposing: Confirmatory screen for Rh41 cells (AID 1347123).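 Further: 48 h compound exposure; nearly all actives have a fitted effect of over 60% in size.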 Further: potency means the concentration at half of the fitted maximal effect. In short, it runs like this:
as §2

Experiment [15] is described as follows: qHTS of pediatric cancer cell lines to identify multiple opportunities for drug repurposing: Confirmatory screen for RD cells (AID 1347124).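 Further: cells exposed to compound for 48 h before viability readout; nearly all actives have a fitted effect of over 65% in size.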 In short, it runs like this:
as §2

Experiment [16] in a line: qHTS of pediatric cancer cell lines to identify multiple opportunities for drug repurposing: Confirmatory screen for Rh18 cells (AID 1347125). Further: nearly all actives have a fitted effect of over 55% in size. In short, it runs like this: as §2
A short description of experiment [17]: qHTS of pediatric cancer cell lines to identify multiple opportunities for drug repurposing: Confirmatory screen for Rh30 cells (AID 1347126). Further: nearly all actives have a fitted effect of over 55% in size. In short, it runs like this: as §2
Experiment [18] can be described thus: qHTS of pediatric cancer cell lines to identify multiple opportunities for drug repurposing: Primary screen for RD cells (AID 1347104). Further: nearly all actives have a fitted effect of over 55% in size. Further: potency means the concentration at half of the fitted maximal effect. In short, it runs like this: as §1
Experiment [19] is described as follows: qHTS of pediatric cancer cell lines to identify multiple opportunities for drug repurposing: Confirmatory screen for LAN-5 cells (AID 1347113). Further: nearly all actives have a fitted effect of over 65% in size. In short, it runs like this: as §2
Experiment [20] can be described thus: qHTS of pediatric cancer cell lines to identify multiple opportunities for drug repurposing: Confirmatory screen for Saos-2 cells (AID 1347127). Further: nearly all actives have a fitted effect of over 60% in size. In short, it runs like this:
as §2

Among the data in PubChem BioAssay (NCATS) are Potency values, retold here.

Inconclusive results are not listed. Calls of active or inactive are those of the source. The call rests on the fitted dose curve; in most records, active means well fitted curve in the direction sought with a large enough effect; inconclusive means small, poorly fitted or top-dose-only effect, or another doubt; inactive means no such curve, though single readings can be large; an effect the other way counts as inactive or inconclusive.

For the molecule `CCC(=O)O[C@]1(C(=O)COC)[C@@H](C)C[C@H]2[C@@H]3CCC4=CC(=O)C=C[C@]4(C)C3(F)[C@@H](O)C[C@@]21C` (stereo not given in full), the Potency result in [1], in experiment [2], in experiment [3], in experiment [4], in experiment [5] and in experiment [6] was “inactive” each time. The Potency result in experiment [7], in [8], in experiment [9], in experiment [10], in experiment [12] and in [13] was “inactive” throughout. Further, the Potency result in [15], in experiment [16] and in experiment [17] was “inactive” in each case. Also, the Potency is 26.1 µM (active) in experiment [11] and 16.5 µM (active) in experiment [14].

With `OC1(c2ccc(Cl)c(C(F)(F)F)c2)CCN(CCCC(c2ccc(F)cc2)c2ccc(F)cc2)CC1`, the Potency in experiment [1] is 3.89 µM (active); in experiment [2] it was 13.3 µM (active); in [5] it was 16.8 µM (active).

For the molecule `N#Cc1cc(NC(=O)C(=O)O)c(Cl)c(NC(=O)C(=O)O)c1`, the Potency entry in experiment [1], in experiment [2], in experiment [3], in [4] and in experiment [5] was “inactive” each time.

As for `CC(C)(C)c1ccc(O)c(O)c1`, in [18], the Potency is 8.63 µM (active).

Regarding `CO[C@@]1(NC(=O)CSC[C@@H](N)C(=O)O)C(=O)N2C(C(=O)O)=C(CSc3nnnn3C)CS[C@@H]21`, the Potency result in experiment [1], in experiment [2], in experiment [3], in [4] and in experiment [5] was “inactive” each time.

With `CCOC(=O)N1CCC(Nc2ccc(Cl)cc2N)CC1`, the Potency entry in experiment [18], in [2], in [3] and in [4] was “inactive” in each case.

`Nc1cccc2c(N)cccc12`: the results for the Potency in experiment [1] and in experiment [5] were 31.7 µM (active) and 30.6 µM (active), respectively. The Potency result in experiment [2] and in [3] was “inactive” in each case.

Regarding `CCCC(=O)O[C@]1(C(=O)CCl)[C@@H](C)C[C@H]2[C@@H]3CCC4=CC(=O)C=C[C@]4(C)[C@@]3(F)C(=O)C[C@@]21C`, the Potency in experiment [1] is 13.8 µM (active); in [8], 14.7 µM (active). For the same molecule, the Potency entry in experiment [2], in [3], in [4], in experiment [6], in experiment [7] and in experiment [19] was “inactive” each time. Further, the Potency entry in [15], in experiment [16], in experiment [17] and in experiment [20] was “inactive” throughout.

With `CC(NCCC(c1ccccc1)c1ccccc1)c1ccccc1` (stereo not given), the Potency in experiment [1] is 17.4 µM (active). Besides, the Potency entry in experiment [3] was “inactive”.

In the case of `O=C(O)[C@H](O)[C@@H](O)[C@H](O[C@@H]1O[C@H](CO)[C@H](O)[C@H](O)[C@H]1O)[C@H](O)CO`, the Potency result in experiment [1], in [2], in [3], in [4] and in experiment [5] was “inactive” each time.

`COCCc1ccccn1`: the Potency result in experiment [1], in [2], in experiment [3], in experiment [4] and in experiment [5] was “inactive” each time.

Take `O=C(CCCl)NCc1ccccc1`: the Potency entry in experiment [1], in experiment [2], in experiment [3], in experiment [4] and in experiment [5] was “inactive” in each case.

As for `CN(C)CCN(Cc1ccsc1)c1ccccn1`, the Potency result in experiment [1], in [2], in experiment [3], in [4], in [5] and in experiment [6] was “inactive” throughout. For the same molecule, the Potency result in experiment [7], in [19], in experiment [9], in [10], in experiment [11] and in experiment [12] was “inactive” in each case. Moreover, the Potency result in experiment [14], in experiment [15], in [16], in experiment [17] and in experiment [20] was “inactive” throughout.

In the case of `CC(C)(C)C1CCC(CC2=C(O)c3ccccc3C(=O)C2=O)CC1` (stereo not given), in [1], the Potency was 3.89 µM (active). The Potency entry in [3] was “inactive”.

For `COC(=O)c1cc(Cl)ccc1OC`, the Potency result in [1], in experiment [2], in experiment [3], in [4] and in [5] was “inactive” each time.

As for `OCCCc1ccccc1`, the Potency entry in experiment [1], in experiment [2], in [3], in experiment [4] and in experiment [5] was “inactive” each time.

`CN(C)CCOC(c1ccccc1)c1ccc(Br)cc1` (stereo not given): in experiment [1], the Potency was 21.9 µM (active). For the same molecule, the Potency entry in [2], in experiment [3], in [4] and in [5] was “inactive” throughout.

For the molecule `CC[C@@H]([C@H](C)O)n1ncn(-c2ccc(N3CCN(c4ccc(OC[C@@H]5CO[C@@](Cn6cncn6)(c6ccc(F)cc6F)C5)cc4)CC3)cc2)c1=O`, in experiment [1], the Potency was 13.8 µM (active). The Potency entry in experiment [3] and in experiment [4] was “inactive” throughout.

Consider `Cc1cc2nc3ccc(=[N+](C)C)cc-3sc2cc1N`, for which the Potency in experiment [1] was 3.89 µM (active); in experiment [2] it was 13.3 µM (active); in [4], 15 µM (active); in experiment [5], 5.96 µM (active). Moreover, in experiment [3], the Potency entry is “inactive”.
